These results are taken from PubChem BioAssay.

Assay [1] has as its target ATP-dependent translocase ABCB1 (Homo sapiens) (UniProt P08183). Kind of assay: P-glycoprotein substrate transport blockade – cell-based (AID 377; in the data active = fluorescence slope change above about 50%). The conditions noted are these: MDR1-expressing cells, fluorescent substrate accumulation slope; stronger effect = higher value; concentration not given here.
A short description of assay [2]: compounds altering viability of human ES cells (AID 493140; call rule not given here;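 note: cells exposed to compounds for four days before counting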). The conditions noted are these: human embryonic stem cell survival screen; stronger effect = higher value.
The nature of assay [3]: P. berghei load reduction in hepatocytes – cell-based, HepG2, luciferase luminescence, HepG2 viability, primary screen (AID 624349; in the data active = parasite load remaining mostly below about 12%, no sharp cut-off; inactive = mostly above about 10%;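 note: 100% = mean of DMSO negative control wells on the same plate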). Conditions: P. berghei liver stage in HepG2, luciferase luminescence, concentration not given here; parasite load remaining: stronger effect = lower value; viability: measured here: HepG2 viability without parasites.
Assay [4] has as its target 6-phosphogluconate dehydrogenase, decarboxylating (Homo sapiens) (UniProt P52209). Kind of assay: inhibition of human phosphogluconate dehydrogenase – biochemical, recombinant enzyme, NADPH absorbance, primary screen (AID 1159550). Conditions: recombinant 6PGD, NADPH absorbance 341 nm; at 10 µM; stronger effect = higher value.
A short description of assay [5]: viability loss with induced miR-34 in A549 – imaging, A549 dox-inducible miR-34, nuclei and caspase counts, primary screen (AID 1347080;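 active = compounds whose cell count with miR-34 switched on is under 0.7 times the count with it off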). The conditions noted are these: A549 miR-34 inducible, Hoechst nuclei count, 48 h.
Assay [6] addresses Mitogen-activated protein kinase 7 (Homo sapiens) (UniProt Q13164). Put plainly: Gal4-ERK5 driven luciferase induction – cell-based, HTS, primary screen (AID 1508626;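 active = luciferase signal above three times the same-plate solvent-only control wells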;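 note: luciferase driven by Gal4-ERK5 fusion binding five Gal4 sites before minimal TATA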). The conditions noted are these: HeLa Gal4-ERK5 transactivation, 18 h, at 5 µM, stronger effect = higher value.
For assay [7], the target named is NAD(+) hydrolase SARM1 (Homo sapiens) (UniProt Q6SZW1). Kind of assay: blocking NAD cleavage by SARM1 SAM-TIR – cell lysate, NAD-Glo luminescence (AID 1508614;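 active = compound whose remaining NAD level is above about 45 nM, limit read from the data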;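 note: higher remaining NAD means stronger inhibition of SARM1 NADase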). Conditions: SAM-TIR HEK293T lysate NADase, at 1 µM, stronger effect = higher value.
Sequence of NAD(+) hydrolase SARM1 (Homo sapiens) (Q6SZW1 whole entry, looked up): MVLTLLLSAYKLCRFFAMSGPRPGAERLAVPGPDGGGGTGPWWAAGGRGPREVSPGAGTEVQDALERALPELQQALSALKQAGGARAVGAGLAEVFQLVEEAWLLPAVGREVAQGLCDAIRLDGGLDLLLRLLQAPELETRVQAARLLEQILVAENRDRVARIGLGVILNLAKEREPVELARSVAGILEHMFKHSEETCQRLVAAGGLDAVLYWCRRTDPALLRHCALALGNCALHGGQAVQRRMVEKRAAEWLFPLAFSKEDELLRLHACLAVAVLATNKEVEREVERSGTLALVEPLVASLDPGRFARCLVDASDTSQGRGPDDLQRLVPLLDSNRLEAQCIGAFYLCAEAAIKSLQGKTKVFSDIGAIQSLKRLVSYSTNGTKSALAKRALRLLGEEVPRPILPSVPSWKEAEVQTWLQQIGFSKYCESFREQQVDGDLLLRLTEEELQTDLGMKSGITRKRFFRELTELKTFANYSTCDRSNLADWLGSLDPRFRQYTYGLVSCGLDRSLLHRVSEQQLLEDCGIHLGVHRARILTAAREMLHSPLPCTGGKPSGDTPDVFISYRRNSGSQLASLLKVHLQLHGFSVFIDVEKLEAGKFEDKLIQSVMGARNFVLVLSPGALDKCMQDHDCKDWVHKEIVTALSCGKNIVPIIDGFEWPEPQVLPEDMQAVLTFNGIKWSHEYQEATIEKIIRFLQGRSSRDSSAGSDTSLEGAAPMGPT
Assay [8] is described as follows: MELAS cybrid and Rieske KO viability enhancers – cell-based, MELAS cybrids, Rieske KO mouse fibroblasts, CellTiter-Glo, primary screen (AID 1508586;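 active = mean z-score across replicates of 1.96 or higher in either the MELAS or the Rieske mutant cell line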;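 note: z relative to plate mean and SD of compound and empty wells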). Conditions: low glucose. In general terms: Cellular ATP, detected with luciferase, serves as a proxy for viable cell number.
Where [9] appears, read: stronger effect = lower value, cell number ratio, induced over uninduced.
The mark [10] stands for this setting: measured here: relative caspase fold change +Dox/-Dox.
[11] abbreviates: measured here: total cells with miR-34 induction, stronger effect = lower value.
Setting [12] is: measured here: total cells without miR-34 induction.
[13] abbreviates: MELAS cybrid survival, CellTiter-Glo 48 h, stronger effect = higher value.
Where [14] appears, read: Rieske KO mouse fibroblast survival, CellTiter-Glo 72 h.

Where “and” joins values, the source holds several entries; their conditions need not be identical. Equal entries are not always repeated. Records with an inconclusive call do not appear. Calls of active or inactive are those of the source.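 Rule for the calls, unless noted: active = at least 20% inhibition of 6-phosphogluconate dehydrogenase activity; inactive = the rest.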

Sequence of 6-phosphogluconate dehydrogenase, decarboxylating (Homo sapiens) (P52209 whole entry, looked up): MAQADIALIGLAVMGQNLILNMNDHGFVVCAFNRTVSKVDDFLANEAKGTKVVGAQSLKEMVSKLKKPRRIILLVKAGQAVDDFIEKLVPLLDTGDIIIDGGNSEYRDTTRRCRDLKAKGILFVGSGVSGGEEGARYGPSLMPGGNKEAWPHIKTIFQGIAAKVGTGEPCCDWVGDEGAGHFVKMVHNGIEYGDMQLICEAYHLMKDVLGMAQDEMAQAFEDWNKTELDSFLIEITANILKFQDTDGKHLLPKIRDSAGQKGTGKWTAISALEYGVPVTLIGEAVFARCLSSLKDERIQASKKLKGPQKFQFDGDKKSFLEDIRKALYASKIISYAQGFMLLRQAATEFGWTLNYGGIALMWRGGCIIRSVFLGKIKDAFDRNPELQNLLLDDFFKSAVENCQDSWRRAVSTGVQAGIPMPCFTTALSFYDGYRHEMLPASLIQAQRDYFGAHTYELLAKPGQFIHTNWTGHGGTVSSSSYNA
Sequence of Mitogen-activated protein kinase 7 (Homo sapiens) (Q13164 whole entry, looked up, the tested form may be a part): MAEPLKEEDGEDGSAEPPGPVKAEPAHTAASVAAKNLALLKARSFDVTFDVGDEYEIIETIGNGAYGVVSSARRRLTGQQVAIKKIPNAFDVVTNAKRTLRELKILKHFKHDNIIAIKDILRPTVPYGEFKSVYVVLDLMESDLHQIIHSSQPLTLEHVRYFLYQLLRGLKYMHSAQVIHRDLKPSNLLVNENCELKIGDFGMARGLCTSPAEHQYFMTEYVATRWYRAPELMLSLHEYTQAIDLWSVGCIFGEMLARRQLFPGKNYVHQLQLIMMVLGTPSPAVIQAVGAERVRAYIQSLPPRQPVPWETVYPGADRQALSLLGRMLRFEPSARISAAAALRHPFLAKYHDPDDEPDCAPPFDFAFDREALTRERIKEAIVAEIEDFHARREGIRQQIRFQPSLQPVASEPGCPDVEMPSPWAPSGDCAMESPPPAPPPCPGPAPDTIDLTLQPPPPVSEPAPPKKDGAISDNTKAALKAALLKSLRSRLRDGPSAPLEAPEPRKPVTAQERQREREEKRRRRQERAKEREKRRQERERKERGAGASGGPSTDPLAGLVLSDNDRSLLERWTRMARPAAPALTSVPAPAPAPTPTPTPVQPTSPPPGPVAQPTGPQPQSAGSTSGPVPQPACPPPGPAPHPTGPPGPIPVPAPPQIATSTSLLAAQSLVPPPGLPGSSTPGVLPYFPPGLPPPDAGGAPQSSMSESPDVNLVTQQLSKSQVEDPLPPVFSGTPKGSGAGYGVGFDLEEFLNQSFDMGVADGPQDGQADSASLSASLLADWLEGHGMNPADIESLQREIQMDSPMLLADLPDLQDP
Sequence of ATP-dependent translocase ABCB1 (Homo sapiens) (P08183 whole entry, looked up): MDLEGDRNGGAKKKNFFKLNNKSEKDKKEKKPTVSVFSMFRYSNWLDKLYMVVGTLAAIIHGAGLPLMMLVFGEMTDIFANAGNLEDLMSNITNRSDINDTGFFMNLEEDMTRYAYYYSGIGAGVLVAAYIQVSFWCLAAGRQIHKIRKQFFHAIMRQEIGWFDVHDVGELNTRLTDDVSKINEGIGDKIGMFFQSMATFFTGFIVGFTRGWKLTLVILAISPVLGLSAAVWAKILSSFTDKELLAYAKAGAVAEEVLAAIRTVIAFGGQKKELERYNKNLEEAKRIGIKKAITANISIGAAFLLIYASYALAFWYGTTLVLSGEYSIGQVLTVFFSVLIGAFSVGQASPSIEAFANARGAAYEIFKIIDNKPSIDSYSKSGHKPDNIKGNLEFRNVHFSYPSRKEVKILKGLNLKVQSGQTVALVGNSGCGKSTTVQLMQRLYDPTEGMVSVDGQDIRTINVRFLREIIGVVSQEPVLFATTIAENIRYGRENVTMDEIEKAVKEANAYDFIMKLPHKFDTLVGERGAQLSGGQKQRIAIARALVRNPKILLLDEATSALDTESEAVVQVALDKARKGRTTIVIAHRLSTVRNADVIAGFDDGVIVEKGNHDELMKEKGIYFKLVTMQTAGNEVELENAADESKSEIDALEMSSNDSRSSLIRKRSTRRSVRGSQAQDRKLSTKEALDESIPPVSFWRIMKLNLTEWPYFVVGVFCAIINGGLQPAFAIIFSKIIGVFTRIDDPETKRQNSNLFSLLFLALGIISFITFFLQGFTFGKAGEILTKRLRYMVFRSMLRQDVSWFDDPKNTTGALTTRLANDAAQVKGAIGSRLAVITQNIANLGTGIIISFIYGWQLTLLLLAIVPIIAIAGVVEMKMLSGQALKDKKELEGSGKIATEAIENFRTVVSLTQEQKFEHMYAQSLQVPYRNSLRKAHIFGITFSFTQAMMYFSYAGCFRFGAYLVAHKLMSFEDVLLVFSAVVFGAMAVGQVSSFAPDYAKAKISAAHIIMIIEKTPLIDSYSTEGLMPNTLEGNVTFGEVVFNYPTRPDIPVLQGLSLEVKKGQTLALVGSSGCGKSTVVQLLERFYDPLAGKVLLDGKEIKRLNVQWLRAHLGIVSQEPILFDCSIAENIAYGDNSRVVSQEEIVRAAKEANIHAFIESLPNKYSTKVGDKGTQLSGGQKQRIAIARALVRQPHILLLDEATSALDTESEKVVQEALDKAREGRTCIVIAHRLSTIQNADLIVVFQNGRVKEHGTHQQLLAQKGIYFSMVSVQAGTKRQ

What is called viability is a read-out of living cells in per cent, often relative to untreated cells. The term inhibition denotes the relative decrease from the control value, in per cent. For `O=C(/C=C/c1ccc(O)c(O)c1)O[C@@H]1C[C@](O)(C(=O)O)C[C@@H](O)[C@H]1O`, the fluorescence slope change in assay [1] is 18.7% (inactive). Besides, the survival in assay [2] was 22.8 (inactive). The parasite load remaining in assay [3] is 105% (inactive) and 63.3% (inactive). Besides, the viability in assay [3] was 94.7% and 73.7%. Moreover, the inhibition in assay [4] was -7.84% (inactive). Moreover, the fold change in assay [5] (setting [9]) was 0.882 (inactive) and 0.998 (inactive); in assay [5] (setting [10]) it was 1.35 and 0.827. For the same compound, the cell count in assay [5] (setting [11]) is 9710 and 5820; in assay [5] (setting [12]), 11000 and 5830. In assay [6], the luciferase signal is 56 AU (inactive).
Regarding `COC(=O)[C@H]1[C@H]2C[C@H]3c4[nH]c5ccccc5c4CCN3C[C@@H]2CC[C@@H]1O`, the fluorescence slope change in assay [1] was 53.3% (active). Moreover, the survival in assay [2] is 13.8 (inactive). Also, in assay [3], the parasite load remaining is 108% (inactive) and 79.2% (inactive). The viability in assay [3] was 116% and 77.6%. In addition, in assay [4], the inhibition is 7.89% (inactive). The fold change in assay [5] (setting [9]) was 0.836 (inactive); in assay [5] (setting [10]) it was 1.95. The cell count was determined as 8660 in assay [5] (setting [11]) and 10400 in assay [5] (setting [12]). Besides, the luciferase signal in assay [6] is 44 AU (inactive).
As to `C[N+](C)(C)CCOP(=O)([O-])OP(=O)(O)OC[C@H]1O[C@@H](n2ccc(N)nc2=O)[C@H](O)[C@@H]1O`, the inhibition in assay [4] is -4.56% (inactive). Moreover, the remaining NAD in assay [7] is 10 nM (inactive). Also, the luciferase signal in assay [6] is 76 AU (inactive).
Consider `CC(C)C[C@@H]1NC(=O)[C@H](CCCN)NC(=O)[C@H](C(C)C)NC(=O)[C@H](Cc2ccc(O)cc2)N[C@@H](CCC(=O)O)C(=O)N[C@@H](CC(N)=O)C(=O)[C@@H](Cc2ccccc2)NC(=O)[C@H](Cc2ccccc2)NC(=O)[C@@H]2CCCN2C(=O)[C@@H](Cc2ccccc2)NC1=O`, for which, in assay [4], the inhibition was 2.66% (inactive). Further, in assay [7], the remaining NAD is 10 nM (inactive).
Regarding `CC[C@H]1OC(=O)[C@H](C)C(=O)[C@H](C)[C@@H](O[C@@H]2O[C@H](C)C[C@H](N(C)C)[C@H]2O)[C@](C)(OC)C[C@@H](C)C(=O)[C@H](C)[C@H]2N(CCCCn3cnc(-c4cccnc4)c3)C(=O)O[C@]12C`, the inhibition in assay [4] is -10.3% (inactive). Moreover, the remaining NAD in assay [7] is 10 nM (inactive). The luciferase signal in assay [6] is 48 AU (inactive).
`COC(=O)/C(=C1/OC(=O)C(c2ccccc2)=C1O)c1ccccc1`: the inhibition in assay [4] is 11.9% (inactive). The luciferase signal in assay [6] is 68 AU (inactive).
`CC(=O)OCC(=O)[C@@]12OC3(CCCC3)O[C@@H]1C[C@H]1[C@@H]3CCC4=CC(=O)C=C[C@]4(C)[C@@]3(F)[C@@H](O)C[C@@]12C`: in assay [4], the inhibition was 2.31% (inactive). Further, the z-score was 0.316 (inactive) in assay [8] (setting [13]) and 0.335 in assay [8] (setting [14]). In addition, in assay [7], the remaining NAD was 10 nM (inactive). In addition, the luciferase signal in assay [6] is 44 AU (inactive).
In the case of `C[C@@H]1C[C@H]2[C@@H]3C[C@H](F)C4=CC(=O)C=C[C@]4(C)[C@@]3(F)[C@@H](O)C[C@]2(C)[C@@]1(O)C(=O)COC(=O)C(C)(C)C`, in assay [4], the inhibition was 8.08% (inactive). Also, the z-score is 0.627 (inactive) in assay [8] (setting [13]) and 0.671 in assay [8] (setting [14]). In addition, the remaining NAD in assay [7] is 10 nM (inactive).
Consider `CC(=O)NC(CC(C)C)C(=O)O` (centres undefined), for which the inhibition in assay [4] is 4.75% (inactive). Besides, in assay [7], the remaining NAD was 10 nM (inactive).
Consider `CN[C@@H]1[C@H](O[C@H]2[C@H](O[C@H]3[C@H](O)[C@@H](O)[C@H](N=C(N)N)[C@@H](O)[C@@H]3N=C(N)N)O[C@@H](C)[C@]2(O)CO)O[C@@H](CO)[C@H](O)[C@H]1O`, for which the inhibition in assay [4] was -14.8% (inactive). Besides, in assay [7], the remaining NAD is 10 nM (inactive). In assay [6], the luciferase signal was 68 AU (inactive).
